Compounds without any hit were thinned out: in the full panel of roughly 79,000, 15% have a hit. Active and inactive are the calls of the source. Cut-off read from the data, not from the text of the source: active = growth inhibition above about 70%; inactive = the rest.
Experiment: NCI Yeast Anticancer Drug Screen. Data for the sgs1 mgt1 strain (AID 161);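 note: 0% = growth of cultures given vehicle only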
Conditions: S. cerevisiae sgs1 mgt1 strain, at 50.0 µM, stronger effect = higher value
Procedure, shortened: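 Read-out: growth inhibition vs vehicle controls. Cells: mutant yeast strain deficient in DNA damage repair.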

Row | SMILES | growth inhibition
1 | Cc1ccc(C(C)C)c(OCC(=O)O)c1 | 24.2% (inactive)
2 | CSc1nc2[nH]ncc2c(=O)[nH]1 | 15.4% (inactive)
3 | Nc1ccccc1SC1CC(=O)N(c2ccc(Cl)c(Cl)c2)C1=O (stereo unspecified) | 4.7% (inactive)
4 | COc1ccc(C)cc1NC(=O)SC(C)C | 9.4% (inactive)
5 | O=C(O)C1CCCN1C(=O)OCc1ccccc1 (stereo unspecified) | -17.9% (inactive)
6 | Oc1cc(O)c2c(c1)O[C@H](c1ccc(O)c(O)c1)[C@@H](O)C2 | 2.75% (inactive)
7 | CN(C)c1ncnc2c1cnn2C | 9.3% (inactive)
8 | Oc1cc2ccccc2c(-c2c(O)c(O)cc3ccccc23)c1O | 83.7% (active)
9 | NC(CO)(CO)c1ccccc1 | 10.5% (inactive)
10 | C=C1SC(=Nc2c(C)cccc2C)N(c2nc(Cl)nc(Cl)n2)C12CCCCC2 | 11.2% (inactive)
11 | NC(=O)NCCO | 13.8% (inactive)
12 | CC1=CC(=Nc2ccc(N(C)C)cc2)C=C(C)C1=O | -5.1% (inactive)
13 | CCC(C)C1CCC(O)CC1 (stereo unspecified) | 9.15% (inactive)
14 | Cc1cc2nc(C)c(C)nc2cc1C | -27.2% (inactive)
15 | CC(=O)c1cccs1 | 15.1% (inactive)
16 | CN(C)c1ccc(O)c2c1CC1CC3C(N(C)C)C(=O)C(C(N)=O)=C(O)C3(O)C(=O)C1=C2O (stereo unspecified) | 68.2% (inactive)
17 | CC(=O)N(C)N=Nc1ccc(C)cc1 | -13.6% (inactive)
18 | Nc1cc2ccccc2c(O)c1O | 39.1% (inactive)
19 | CC1(C)CC(=O)C=C(N)C1 | 1.05% (inactive)
20 | COc1ccc2c(c1)Nc1ccccc1S2 | -26.6% (inactive)
21 | CSCCC(NC(=O)C(Cl)Cl)C(=O)O (stereo unspecified) | -4.1% (inactive)

Reference: PubChem BioAssay (NCI)
